# According to PubChem BioAssay AID686979 (National Center for Advancing Translational Sciences (NCATS), 2013):
# The campaign covered roughly 420,000 compounds. About 50,000 (12%) were called active. About 26% were inconclusive and are not listed. The list comes from a sample in which actives are over-represented; it also holds similar structures and randomly drawn compounds. A number with no mark means an inactive call. The call rests on the fitted dose curve; in most records, active means well fitted inhibition curve with a large enough effect; inconclusive means small, poorly fitted or top-dose-only effect; inactive means flat fitted curve, though single readings scatter.
# Assay: qHTS for Inhibitors of human tyrosyl-DNA phosphodiesterase 1 (TDP1): qHTS in cells in presence of CPT; further: nearly all actives have a fitted effect of over 55% in size
# Details: chicken DT40 Tdp1-/-;hTDP1 cells + 20 nM CPT, ATP luminescence, 48 h; series mostly up to 46.2 µM; activity change, negative = growth inhibition: at the top concentration
# Method in brief: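 Chicken DT40 Tdp1-/- cells stably complemented with human TDP1 were seeded at 400 cells/well in medium containing 20 nM camptothecin, exposed to pin-transferred compounds, and grown at 37 °C for at least 48 hr. Viability was read as ATP luminescence.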
# On the % scale 0 is the no-effect control and ±100 the full control effect; potency means the concentration at half of the fitted maximal effect.
Compound,"activity change, negative = growth inhibition [%]",Potency
CCn1c(O)c(N=NC(=O)c2cccc(S(=O)(=O)N3CCCCC3)c2)c2ccccc21,,14.6 µM (active)
COc1cc(=O)n2c(c1C(=O)N(C)Cc1nonc1C)CCN(C(=O)c1ccc(C)cc1C)CC2,14.1,
O=C(NNS(=O)(=O)c1ccc(F)cc1)c1cnccn1,13.9,
COc1ccc(S(=O)(=O)N(C)CC(=O)N2CCCC2)cc1,2.13,
COc1ccc(Cn2c(=O)oc3ccccc32)cc1,-4.79,
CC(C(=O)Nc1ccc(F)c(F)c1F)N1CCCCCC1 (stereo unspecified),-23.8,
CSCCC(NC(=O)c1ccccc1)C(=O)N1CCCCCCC1 (stereo unspecified),6.01,
OCCC1CN(Cc2ccc3nsnc3c2)CCN1C1CCCC1 (stereo unspecified),1.15,
COc1ccc(CCNC(=O)CCCCn2c(=O)c3ccccc3n(Cc3ccccc3C)c2=O)cc1OC,,20.6 µM (active)
CSc1nc(-c2ccc(F)cc2)nc2c1Cc1c(CO)cnc(C)c1O2,7.44,
Cc1cccc(NC(=O)c2nc(S(=O)(=O)Cc3ccccc3)ncc2Cl)c1,,0.92 µM (active)
CC(=O)c1cccc(OCc2cc(C(=O)NC(C)Cc3cccnc3)no2)c1 (stereo unspecified),,16.4 µM (active)
S=c1ccc2ccccc2[nH]1,,13 µM (active)
C[C@H]1CN([C@@H](C)CO)C(=O)CCCn2cc(nn2)CO[C@@H]1CN(C)S(=O)(=O)c1cccs1,-15.7,
COc1ccc(NC(=O)CC(NC(C)c2ccccc2)C(=O)O)cc1 (stereo unspecified),7.18,
CCOc1ccc(-n2nc3ccc(NC(=O)c4ccc(OC)c(Cl)c4)cc3n2)cc1,-28.6,
O=C(COC(=O)c1ccccc1)c1ccc2c(c1)OCCO2,4.32,
O=[N+]([O-])c1ccccc1NCc1ccccc1Cl,12.7,
COc1ccc(S(=O)(=O)N2CCN(c3cnccn3)CC2)cc1,-12.7,
CCc1ccc(C2CC(=O)c3c([nH]c(C(=O)OCc4ccc(C)cc4)c3C)C2)cc1 (stereo unspecified),,6.51 µM (active)
CCOC(=O)c1cnc(Nc2nc3ccccc3o2)nc1CSC(=S)N1CCCCC1,,0.146 µM (active)
COc1ccc(C(=O)CN(C(=O)c2ccc(Cl)cc2)N2C(=O)c3ccccc3C2=O)cc1,-24.3,
CCOC(=O)c1sc2nc(C)[nH]c(=O)c2c1C,0.124,
O=C1c2ccccc2C(=O)N1c1cccc2ccccc12,6.79,
Cc1ccc2c(c1)C1C[N+](C)(CC(=O)c3ccccc3)CCC1N2C(=O)c1ccccc1Cl (stereo unspecified),-1.83,
COCc1c(C(=O)N/N=C\c2cccnc2)nnn1-c1nonc1N,0.229,

Compound,"activity change, negative = growth inhibition [%]",Potency
CC(C)OC(=O)c1ccc(COc2ccc3ccc(=O)oc3c2)o1,2.4,
OC(COc1cccc2ccccc12)CN1CCN(c2ccccn2)CC1 (stereo unspecified),-29.9,
Cc1nccn1CCCNC(=O)CC1C(=O)NCCN1Cc1ccc(Cl)c(F)c1 (stereo unspecified),9.86,
NC(=O)C1=C[C@@H](c2ccc3c(c2)OCO3)C[C@@H](OCCCCO)O1,21.5,
COc1ccc(C(=O)CSc2nc(C)cc(C)n2)cc1[N+](=O)[O-],2.44,
O=C(O)c1ccc2c(c1)N(Cc1ccc(F)cc1)C(=O)c1ccccc1S2=O (stereo unspecified),,11.6 µM (active)
CCCn1c(=NC(C)=O)c(C(=O)OCC)cc2c(=O)n3ccccc3nc21,-16.3,
O=C(Cc1ccccc1)NNC1CC(=O)N(c2ccc(Br)cc2)C1=O (stereo unspecified),1.27,
CCOc1ccc(NS(=O)(=O)c2ccc(C)c(C(N)=O)c2)cc1,,20.6 µM (active)
CC[C@]12c3[nH]c4ccc(OC)cc4c3CCN1C(=O)C(CC(=O)NCCN1CCOCC1)C[C@@H]2C(=O)N1CCN(C(=O)C2CC2)CC1 (stereo partly specified),-0.596,
Cc1ccc(S(=O)(=O)N2CCN(C(=O)N3CCOCC3)CC2)c(C)c1,-2.43,
Cc1ccc(C(=O)NC(=S)Nc2ccccc2C)cc1,-10.1,
Cc1cc(C(C)(C)C)n2nc(C)c(-c3ccccc3)c2n1,-11.6,
Cc1ccc(OCc2cc(C(=O)N(C)CCc3ccccc3)no2)cc1C,-13.4,
CCOc1ccc(-c2nnn(CC(=O)N3CCN(c4ccc(F)cc4)CC3)n2)cc1OCC,0.386,
O=C(Nc1ccccc1)c1ccc(NC(=O)c2cccs2)cc1,-21.6,
CC(C)NC(=O)c1nn(-c2ccccc2F)nc1CO,-8.52,
O=[N+]([O-])c1ccc(O)c(/C=N/Nc2ccccc2[N+](=O)[O-])c1,,3.26 µM (active)
COC(=O)c1sc(NC(=O)c2ccc(OC)cc2OC)nc1C,-16.4,
O=C(CSc1nnc(CNC(=O)c2ccccc2)n1-c1ccc(F)cc1)Nc1ccccc1F,-13.6,
CCOC(=O)c1ccc(NC(=O)c2cc(=O)[nH]c3ccccc23)cc1,0.272,
CCn1ccnc1CN(C)C(=O)c1ccc2nc(Cc3ccc(OC)cc3)oc2c1,-18.1,
CN(C)CCCNC(=O)c1cc(C(=O)Cc2ccc(Cl)cc2)c[nH]1,-24,
CCOc1ccc(NC(=O)CC(Cc2ccc(Cl)cc2)C(=O)O)cc1 (stereo unspecified),11.1,
O=c1ccc(-c2ccc(S(=O)(=O)Nc3ccccc3)o2)n[nH]1,-6.29,
